Results as given in ChEMBL document CHEMBL3988442, “University of Dundee, Small-Polar-MMV Screening Library” (2021).
About 1,200 (3.2%) of roughly 38,000 compounds showed an effect of 50% or more. The median lay at about -58%. What follows is part of a selection rich in strong results, with near analogues and random picks from the rest.

tested on: Plasmodium falciparum; assay: Calibr Malaria Delayed Death Assay SOP; format: functional, organism-based; set-up: scale not given: in the data most compounds retested in dose-response had high values; settings: concentration 4.99e-06 (unit not given; other assays of the set use mol/L)

Compared with `Cc1occc1CNc1ncccc1S(N)(=O)=O`, `CC(C)(N)CNS(=O)(=O)Cc1cccc2cccnc12.Cl` is higher in “Percent Effect” value: -160.3% for the first, -113.8% for the second.

First: CCN(C(=O)C1=NN(c2ccccc2)C(=O)CN1)c1ccccc1
Second: CCN(Cc1ccco1)C(=O)C1=NN(c2ccccc2)C(=O)CN1
The “Percent Effect” value of the first is lower: -71.25% for the first, 59.42% for the second.

First: O=C(NCCc1ccccn1)C1=NN(c2ccccc2)C(=O)CN1
Second: CCNC(=O)NC(=O)CNc1cccc(C(=O)c2ccccc2)c1
The “Percent Effect” value of the first is higher: -38.96% for the first, -85.13% for the second.

First: CCc1nc(N2CCC3(CCC(=O)N(Cc4ccncc4)C3)CC2)no1
Second: CCc1ncc2c(n1)CN(CC(=O)Nc1ccncc1)CC2
The “Percent Effect” value of the first is higher: -12.44% for the first, -164.3% for the second.

Going from `CC(C)n1cnnc1CN(C)C(=O)Cn1ccc2ccccc2c1=O` to `CC(C)n1c2ccccc2c2c1cc(C(=O)O)n2C(=O)N(C)C`, the “Percent Effect” value falls from -90.48% to -103.4%.

Compared with `FC(F)(F)C1CCCn2c(CNCc3ccco3)nnc21` (stereo unspecified), `Cc1ccc(N(C)C2CCN(C(=O)CCc3ccco3)CC2)nn1` is higher in “Percent Effect” value: -67.88% for the first, -48.98% for the second.

Compared with `CCc1cc(CNC(=O)N(C2CC2)C(C)c2ccco2)on1` (stereo unspecified), `CCc1cc(CNC(=O)N2Cc3ccccc3N(C)CC2C)on1` (stereo unspecified) is lower in “Percent Effect” value: -36.38% for the first, -73.36% for the second.

First: CCN(CC)C1CCN(C(=O)NCc2c(C)noc2C)CC1
Second: Cc1noc(C)c1CNCC1CCN(CC(O)c2ccccc2)CC1 (stereo unspecified)
The “Percent Effect” value of the first is lower: -63.79% for the first, 41.75% for the second.

First: O=C(O)C(F)(F)F.O=C(c1ccco1)N1C[C@H]2CCCN(Cc3ccc(F)cc3)[C@H]2C1
Second: O=C(O)C(F)(F)F.O=c1cccnn1CC1CN(CC2CCCC2)Cc2nccn2C1 (stereo unspecified)
The “Percent Effect” value of the first is lower: -36.52% for the first, -25.12% for the second.

Compared with `Cn1cccc1C(=O)NCc1cn2c(n1)CN(CC1CCOCC1)CC2.O=C(O)C(F)(F)F`, `COCC1c2c(cnn2C)CCN1C(=O)c1cccn1C.O=C(O)C(F)(F)F` (stereo unspecified) is lower in “Percent Effect” value: -71.57% for the first, -111.1% for the second.

First: Cc1nc(N2CCCC2)nc2c1CCN(C(=O)NC(C)C)CC2
Second: CC(C)c1nc2c(n1C)CCN(CC(=O)Nc1ccc(Cl)cn1)C2
The “Percent Effect” value of the first is higher: 3.788% for the first, -37.81% for the second.

First: Cc1cccc(N2CCOCC3(C2)CN(c2cncnc2)C(=O)CO3)n1 (stereo unspecified)
Second: Cc1ccccc1C(=O)N1CCCn2cnc(CN3CCCC3=O)c2C1
The “Percent Effect” value of the first is higher: -72.37% for the first, -111.5% for the second.

Compared with `O=C(CN1CCCC(Cn2cncn2)C1)NCCc1cccs1` (stereo unspecified), `COc1ccc(CCC(=O)NCCN2CCC(c3cccs3)CC2)cc1` is higher in “Percent Effect” value: -76.44% for the first, 74.85% for the second.

First: O=C(CNC(=O)C1(c2ccc(F)cc2F)CCC1)Nc1cccnc1
Second: O=C(NCCN1CCC(c2cccs2)CC1)c1ccc(F)cc1Cl
The “Percent Effect” value of the first is lower: -130.4% for the first, -24.2% for the second.

Going from `Cc1ccc(CNCc2c[nH]nc2C(C)(C)C)c(OC2CCOC2)c1` (stereo unspecified) to `CN(C)CCN1CCC(CNCc2c[nH]nc2C(C)(C)C)CC1`, the “Percent Effect” value falls from 54.5% to -18.94%.

First: COCCN1CCC(CNCc2c[nH]nc2C(C)(C)C)CC1
Second: O=C(Cc1ccccc1Cl)NCC1CCN(Cc2ccsc2)CC1
The “Percent Effect” value of the first is lower: -136.4% for the first, 33.59% for the second.

First: Cc1ccc(NCc2cccc3cn[nH]c23)cc1OC1CCOC1 (stereo unspecified)
Second: COc1ccc(-c2nnc(CNCCn3cc(C)cn3)o2)cc1
The “Percent Effect” value of the first is higher: 18.44% for the first, -61.63% for the second.

Compared with `Cc1ccc(CNCc2nccn2C)c(OCC2CC2)c1`, `COc1ccc(C(=O)NCCN2CCC(c3cccs3)CC2)cc1OC` is higher in “Percent Effect” value: -19.72% for the first, 29.34% for the second.

Going from `NC(=O)c1ccc(CN2CCC(N3CCCC3)CC2)cc1` to `O=C(Cc1ccccc1Cl)NCCN1CCC(c2cccs2)CC1`, the “Percent Effect” value rises from -126.8% to 62.17%.

First: Cn1nccc1-c1cnc2n1CCC21CCN(C(=O)C2(C)CC2)CC1
Second: CCN1CCCC2(CCN(Cc3nnc(C4CC4)o3)C2)C1=O (stereo unspecified)
The “Percent Effect” value of the first is lower: -43.4% for the first, -40.49% for the second.

Compared with `CSc1nc2ncc3c(=O)n(CCN4CCCCC4)ccc3n2n1`, `CCc1ncc2c(n1)CN(CC(=O)Nc1ccc(Cl)cn1)CC2` is higher in “Percent Effect” value: -81.14% for the first, 58.18% for the second.

Going from `Cc1ncccc1C(=O)Nc1cccc(OCC(F)F)n1` to `COc1ccc(-n2cc(CNC(=O)c3cscn3)nn2)cc1`, the “Percent Effect” value falls from -105.7% to -125.4%.

Going from `COc1ccc(S(=O)(=O)N2Cc3c(CN(C)C)nn(C)c3C2)cc1.O=C(O)C(F)(F)F` to `CCc1ccc(S(=O)(=O)N2Cc3c(CN(C)C)nn(C)c3C2)cc1.O=C(O)C(F)(F)F`, the “Percent Effect” value rises from 40.82% to 62.16%.

First: Cc1ccc(CS(=O)(=O)N2Cc3c(CN(C)C)nn(C)c3C2)cc1.O=C(O)C(F)(F)F
Second: CCS(=O)(=O)N1Cc2ncn(CC3CC3)c2C(COCC2CC2)C1.O=C(O)C(F)(F)F (stereo unspecified)
The “Percent Effect” value of the first is higher: 28.75% for the first, -83.39% for the second.

Compared with `CNc1ncc(CN(C)c2nc(C3CCCC3)nc3c2cnn3C)cn1`, `Cc1ncncc1C(=O)N1CCCC(c2[nH]ncc2S(C)(=O)=O)C1` (stereo unspecified) is lower in “Percent Effect” value: -13.34% for the first, -131.2% for the second.

Going from `O=C(NCCc1ccccc1)NCCN1CCC(c2cccs2)CC1` to `O=C(NCCN1CCC(c2cccs2)CC1)Nc1cccs1`, the “Percent Effect” value falls from 76.7% to 62.79%.

Going from `O=C(NCCN1CCC(c2cccs2)CC1)c1ccccc1C(F)(F)F` to `CCSc1ccccc1C(=O)NCCN1CCC(c2cccs2)CC1`, the “Percent Effect” value falls from 31.51% to 28.22%.

First: O=C(NCCC(O)c1ccoc1)Nc1cccs1 (stereo unspecified)
Second: CC(=O)NCCN1CCC(c2cccs2)CC1
The “Percent Effect” value of the first is lower: -113.5% for the first, 2.442% for the second.

First: CC1CCN(CCNC(=O)c2sccc2C2CC2)CC1
Second: CC(C)CCN1CCN(CC(=O)Nc2ccc3nsnc3c2)CC1
The “Percent Effect” value of the first is higher: -42.92% for the first, -73.84% for the second.

Going from `Cn1cnc2c1C(COCC1CC1)CN(c1ncccn1)C2.O=C(O)C(F)(F)F.O=C(O)C(F)(F)F` (stereo unspecified) to `I.c1ccc(OCCNC2=NCCCN2)cc1`, the “Percent Effect” value rises from -186% to 17.05%.

Compared with `CCc1nnc(SCc2nonc2C)n1C`, `CC(C)OCc1noc(C2CCOC2)n1` (stereo unspecified) is higher in “Percent Effect” value: -83.75% for the first, -54.08% for the second.

Going from `O=C(O)c1cc(S(=O)(=O)Nc2cccc3c2OCCO3)c(Cl)cc1F` to `O=S(=O)(c1ccccc1Cl)N1CCC2(CC1)OCCS2`, the “Percent Effect” value falls from -73.09% to -115.5%.

Going from `CCOCc1ccc(CNC2=NCCCN2)cc1.I` to `CN(C)c1ccc(CNC2=NCCCN2)cc1.I`, the “Percent Effect” value falls from 55.49% to -57.09%.
